In the library only some 2.8% were active in any assay of this set; here they are far more common.
Pol iota inh = blocks human DNA polymerase iota activity | Q9UNA4 | Pol iota fluorescent replication assay, 10 min | Potency, µM (doses to about 115 µM), usual class: inhibitors | hit rate 1% among 390,000
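Pol iota at 10 nM preincubated 15 min with compounds at room temperature; reaction started with fluorescent substrate, 50 nM final. Fluorescence read kinetically at 0 and 10 min; buffer-only wells as negative control.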
Pol kappa inh = blocks human DNA polymerase kappa activity. purified Pol kappa, fluorescent DNA synthesis assay, 10 min. Potency, µM (highest dose often 107 µM), actives largely listed as inhibitors. hit rate 0.53% among 400,000
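Here, compound and 10 nM enzyme are combined for 15 min at room temperature; adding 50 nM substrate (final) starts DNA synthesis, tracked by fluorescence at 0 and 10 min against buffer-only wells.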
POLB inh = DNA polymerase beta (human) inhibition. Potency, µM (highest dose often 114 µM), most hits filed as inhibitors. P06746. hit rate 1.3% among 340,000. Pol beta primer extension/strand displacement, fluorescence kinetic
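Homogeneous kinetic assay of primer extension and strand displacement by 10 nM Pol beta, preincubated 15 min at room temperature with compound before 50 nM substrate (final) was added. Read at 0 and 10 min; four-parameter Hill fit.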
PI4K2A inh = PI4K2A (human) kinase inhibition | Q9BTU6 | purified PI4K2A, ADP-Glo luminescence, 1 h; stronger effect = lower value | activity change, negative = inhibition, % at 76.9 µM | hit rate 0.13% among 420,000; in the data active = activity change below about -50%; inconclusive = mostly about -30% to -49%
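In this quantitative HTS, ADP production by PI4K2A was quantified luminescently after 1 h at ambient temperature; 100 microM adenosine served as plate-quality control.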
POLH inh = DNA polymerase eta (human) inhibition. Q9Y253. recombinant Pol eta, fluorescent DNA replication assay. Potency, µM (top dose mostly 114 µM), actives largely listed as inhibitors. hit rate 1.2% among 390,000. AID 588591
Target sequence (Q9Y253 whole entry, looked up): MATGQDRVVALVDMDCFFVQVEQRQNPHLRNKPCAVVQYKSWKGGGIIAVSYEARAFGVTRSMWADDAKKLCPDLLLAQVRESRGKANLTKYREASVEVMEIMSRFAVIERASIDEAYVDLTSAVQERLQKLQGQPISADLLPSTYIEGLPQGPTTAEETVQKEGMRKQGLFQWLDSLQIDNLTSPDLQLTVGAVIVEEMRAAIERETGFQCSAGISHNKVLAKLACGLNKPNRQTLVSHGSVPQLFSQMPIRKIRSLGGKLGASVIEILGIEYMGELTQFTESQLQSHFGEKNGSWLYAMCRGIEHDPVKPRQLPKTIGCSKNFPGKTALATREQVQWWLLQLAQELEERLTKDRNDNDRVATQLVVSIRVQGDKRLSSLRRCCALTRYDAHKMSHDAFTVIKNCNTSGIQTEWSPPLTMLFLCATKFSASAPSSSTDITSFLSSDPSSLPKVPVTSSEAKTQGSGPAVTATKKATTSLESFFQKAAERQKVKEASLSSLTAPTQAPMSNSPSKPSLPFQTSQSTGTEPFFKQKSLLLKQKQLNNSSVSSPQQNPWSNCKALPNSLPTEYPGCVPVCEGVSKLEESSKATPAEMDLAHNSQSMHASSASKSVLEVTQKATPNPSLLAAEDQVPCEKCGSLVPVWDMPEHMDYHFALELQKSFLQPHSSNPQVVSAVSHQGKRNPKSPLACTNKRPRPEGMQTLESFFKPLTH
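Pol eta at 10 nM preincubated with compounds 15 min at room temperature; reaction started with fluorescent substrate (50 nM final) and read kinetically at 0 and 10 min.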
PI5P4Ka inh = PI5P4K alpha (human) kinase inhibition. hit rate 1.2% among 330,000. PI5P4Kalpha enzyme, ADP-Glo luminescence, 60 min; stronger effect = lower value. max response, %. P48426. AID 652105; active = max response of -50% or lower; inconclusive = between -30% and -50%; inactive = -30% or higher; note: value at the top dose of about 77 µM
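Single end-point luminescence (ADP-Glo) quantified ADP from PI5P4Kalpha turnover; ATP 5 microM final, 1 h at RT, 0.1% CHAPS and 0.28 mM EGTA in HEPES pH 7.4.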
Each line names hits and unclear results; the compound was inactive in the other large screens. Unless noted, calls come from the whole dose curve; as a rule, active = well fitted inhibition curve with a large enough effect; inconclusive = small, poorly fitted or top-dose-only effect, or another doubt; inactive = no such curve, though single readings can be large or run the other way.

CCOc1ccc(Oc2c(Cl)c(Br)nn(Cc3cccc4ccccc34)c2=O)cc1	none (no result: Pol iota inh, Pol kappa inh, POLB inh, POLH inh, PI5P4Ka inh)
COc1cc([N+](=O)[O-])cc(/C=N/NC(=O)C(C)Nc2cccc3ccccc23)c1O (stereo not drawn)	POLH inh inconclusive, PI5P4Ka inh -50.3
N#C/C(=C\c1ccc(O)c([N+](=O)[O-])c1)c1nc2ccccc2s1	Pol iota inh inconclusive, POLB inh 50.1µM, POLH inh 20µM
CCCCOCCCNC(=O)C[C@@H]1C[C@@]2(C(=O)OCC)CCC=C2N(Cc2ccc3c(c2)OCO3)C1=O	none (no result: Pol iota inh, Pol kappa inh, POLB inh, POLH inh)
O=c1cc(-c2ccc(O)c(O)c2)oc2cc(O)c([C@@H]3O[C@H](CO)[C@@H](O)[C@H](O)[C@H]3O)c(O)c12	Pol iota inh 28µM, Pol kappa inh 20µM, POLH inh inconclusive (no result: POLB inh)
CCn1nc(C)c(CCN(C)C(=O)Nc2ccc(C)c(Cl)c2)c1C	none (no result: PI5P4Ka inh)
CCOC(=O)c1sc(N2C(=O)C(O)=C(C(=O)c3ccco3)C2c2ccco2)nc1C (stereo not drawn)	Pol iota inh 56µM, Pol kappa inh inconclusive, POLB inh inconclusive, POLH inh inconclusive
CCCOc1ccc(C2C(C(=O)c3cc4ccccc4o3)=C(O)C(=O)N2c2cc(C)on2)cc1 (stereo not drawn)	none
CCN(CCC#N)c1ccc(/C=C/c2ccnc3ccccc23)cc1	none (no result: POLB inh, PI4K2A inh, POLH inh, PI5P4Ka inh)
Cc1cccc(N2CCN(c3ccc(C(=O)O)cc3NC(=O)c3cccc(Cl)c3)CC2C)c1 (stereo not drawn)	POLB inh 31.6µM (no result: PI5P4Ka inh)
O=C(NC1CCCCC1)c1c2c(nc3ccccc13)CCC2	Pol iota inh 79µM, POLB inh 20µM, POLH inh inconclusive, PI5P4Ka inh inconclusive
Cc1cc(C2C(C#N)=C(N)Oc3n[nH]c(C)c32)c(C)s1 (stereo not drawn)	none
O=C(CCc1nc2ccccc2c(=O)[nH]1)N1CCN(c2ccccc2Cl)CC1	none (no result: POLB inh)
O=C1NC(=S)S/C1=C\c1coc2ccc(O)cc2c1=O	Pol iota inh inconclusive, POLB inh inconclusive, POLH inh 50µM, PI5P4Ka inh -100
Fc1ccc(-[n+]2nc(Nc3ccccc3)sc2-c2c3ccccc3cc3ccccc23)cc1	Pol iota inh inconclusive, PI5P4Ka inh -63
NC(=O)N/N=C/c1ccc([N+](=O)[O-])o1	none (no result: POLB inh)
O=C1N=C(N2CCN(c3ccccc3)CC2)S/C1=C\c1ccco1	Pol iota inh 44.7µM, POLB inh 12.6µM, POLH inh inconclusive, PI5P4Ka inh inconclusive
Clc1ccccc1Nc1nc(-c2ccncc2)nc2ccccc12	Pol iota inh 50µM
CC(C)(C)CC(C)(C)SSc1n[nH]c(=S)s1	Pol iota inh inconclusive, POLH inh inconclusive, PI5P4Ka inh -65.7 (no result: POLB inh)
CN(c1ccccc1)S(=O)(=O)c1ccc2[nH]c(=O)oc2c1	Pol iota inh 11µM, POLB inh 50µM, POLH inh 32µM
Cc1c(CCC(=O)N2CCC(C(=O)O)(c3ccccc3)CC2)c(=O)oc2cc3oc4c(c3cc12)CCCC4	none
NS(=O)(=O)c1ccc(CCNC(=O)c2cc3ccccc3s2)cc1	Pol iota inh 22.4µM, Pol kappa inh inconclusive, POLB inh 44.7µM, POLH inh 28.2µM
CCn1c(=O)c2sccc2n2c(CCC(=O)N3CCN(c4ccc(C(C)=O)cc4)CC3)nnc12	none (no result: PI5P4Ka inh)
Cc1ccc(S(=O)(=O)N2[C@@H](c3ccc(Cl)cc3)C(C(=O)O)=CC[C@H]2c2ccc(Cl)c(Cl)c2)cc1	Pol iota inh inconclusive, POLH inh 89µM (no result: POLB inh)
Cc1nc2cccnc2n1-c1cccc(C(=O)NCCN(C)C)c1	none (no result: PI5P4Ka inh)
O=c1ccsn1Cc1ccccc1	Pol iota inh 25.1µM, PI5P4Ka inh inconclusive
CC(=O)Oc1cc2c3c(c1)/C(=C1/SC(=S)NC1=O)C(=O)N3C(C)(C)C=C2C	Pol iota inh inconclusive, POLB inh inconclusive, POLH inh 79.4µM, PI5P4Ka inh -75.8
Cc1ccc(NC(=O)C2(c3cccs3)CCOCC2)cc1Cl	none (no result: PI5P4Ka inh)
C#CCOCCOCCOCCNc1nc(N2CCN(C(=O)Cn3cc(CCCCN)nn3)CC2)nc(N2CCN(C(=O)Cn3cc(CCCCN)nn3)CC2)n1	Pol iota inh inconclusive, Pol kappa inh inconclusive, POLB inh 39.8µM
Cc1ccccc1NC(=O)NNC(=O)COc1ccc2ccccc2c1	Pol iota inh inconclusive, POLB inh 15.8µM
COc1cc(OC)c(/C=C/c2cc(/C=C/c3c(OC)cc(OC)cc3OC)[n+](C)c3ccccc23)c(OC)c1	none (no result: POLB inh, PI4K2A inh, POLH inh, PI5P4Ka inh)
Cc1ccc(NC(=O)c2cc(-c3ccc(C)o3)nc3ccccc23)cc1	Pol iota inh inconclusive, Pol kappa inh inconclusive, POLB inh inconclusive (no result: PI5P4Ka inh)
CCCn1c(/C=C/c2ccccc2)nc2ccccc21	none (no result: PI5P4Ka inh)
Cc1ccc(SCCc2cc[n+](CC(=O)c3ccccc3)cc2)cc1	none
CC(C)NC(=S)NNc1nc2ccccc2s1	PI5P4Ka inh -66.5
CC(C)(C)n1ncc2c(=O)n(Cc3cccc(C(F)(F)F)c3Cl)cnc21	none (no result: POLB inh, PI4K2A inh, POLH inh, PI5P4Ka inh)
Cc1ccccc1NC(=O)OC1CCC12CCCCC2 (stereo not drawn)	none (no result: Pol iota inh, Pol kappa inh, POLB inh, POLH inh, PI5P4Ka inh)
CC1=CC(=O)C=C/C1=C(/c1ccc(O)cc1C)c1ccccc1S(=O)(=O)O	none (no result: POLB inh)
N#C/C(=C\c1ccco1)c1nc2ccccc2s1	none
CN1CCc2nc3ccccc3c(C(=O)OCC(=O)N(CCC#N)c3ccccc3)c2C1	none
